Test [1] is described as follows: qHTS assay to identify small molecule antagonists of the thyroid receptor (TR) signaling pathway - cell viability counter screen (AID 743064). Also: nearly all actives have a fitted effect of over 50% in size. Also: potency is read from the fitted curve at half-maximal effect. Put shortly:
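GH3.TRE-Luc rat pituitary cells dosed after 4 hr plating, co-stimulated with T3 at 1 nM final, incubated 23.5 h at 37 C. Viability measured in the same wells by CellTiter-Fluor fluorescence after 30 min further at 37 C.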
(qHTS replaces the single test concentration by a dilution series.)

In test [2] the test system is thyroid hormone receptor (rat, GH3 cells). The experiment in a line: qHTS assay to identify small molecule agonists of the thyroid receptor (TR) signaling pathway (AID 743066; calls by dose curve).
For test [3], the target named is Estrogen receptor (Homo sapiens) (UniProt P03372). The test can be described thus: qHTS assay to identify small molecule antagonists of the estrogen receptor alpha (ER-alpha) signaling pathway (AID 743069; active = well fitted curve in the direction sought with a large enough effect in the signal ratio in the repeat runs, not every such curve was filed as active; the % refers to the signal ratio). The gist of the method: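 ER-alpha-UAS-bla GripTite HEK293 line; 2% charcoal-stripped FBS overnight; plated, 4 hr 37C/5% CO2; cpd in DMSO + 17beta-estradiol, 18 hr 37C; LiveBLAzer B/G FRET substrate 2 hr RT; fluorescence intensity.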
Chain of Estrogen receptor (Homo sapiens) (P03372 whole entry, looked up): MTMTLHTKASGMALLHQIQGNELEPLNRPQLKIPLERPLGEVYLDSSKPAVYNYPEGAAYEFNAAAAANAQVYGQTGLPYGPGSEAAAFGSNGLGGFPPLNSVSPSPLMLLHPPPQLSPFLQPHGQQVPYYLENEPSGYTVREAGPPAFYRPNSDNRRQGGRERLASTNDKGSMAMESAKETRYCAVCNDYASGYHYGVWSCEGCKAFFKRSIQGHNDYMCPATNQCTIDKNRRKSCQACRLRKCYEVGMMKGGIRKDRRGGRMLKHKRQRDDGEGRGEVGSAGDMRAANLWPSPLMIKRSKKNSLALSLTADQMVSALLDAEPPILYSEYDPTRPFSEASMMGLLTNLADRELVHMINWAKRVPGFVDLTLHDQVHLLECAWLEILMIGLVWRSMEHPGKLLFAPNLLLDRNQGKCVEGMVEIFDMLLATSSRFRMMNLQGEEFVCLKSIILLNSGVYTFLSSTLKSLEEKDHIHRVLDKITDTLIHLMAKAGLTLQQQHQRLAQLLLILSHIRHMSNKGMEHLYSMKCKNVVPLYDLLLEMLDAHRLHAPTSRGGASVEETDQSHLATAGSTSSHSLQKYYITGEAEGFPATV

Test [4] is described as follows: qHTS assay to identify small molecule antagonists of the estrogen receptor alpha (ER-alpha) signaling pathway - cell viability counter screen (AID 743074; calls by dose curve;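 also: HEK293 cells carrying ER-alpha-UAS-bla reporter stimulated with 17beta-estradiol; nearly all actives have a fitted effect of over 45% in size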; also: potency is read from the fitted curve at half-maximal effect).
The target in test [5] is Estrogen receptor (Homo sapiens) (UniProt P03372). The experiment in a line: qHTS assay to identify small molecule agonists of the estrogen receptor alpha (ER-alpha) signaling pathway (AID 743075; calls by dose curve;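 also: HEK293 GripTite cells with ER-alpha and UAS-driven beta-lactamase reporter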; also: potency is read from the fitted curve at half-maximal effect).
For test [6] the target is unchanged. The experiment in a line: qHTS assay to identify small molecule agonists of the estrogen receptor alpha (ER-alpha) signaling pathway using the BG1 cell line (AID 743079). Also: nearly all actives have a fitted effect of over 20% in size. Also: potency is read from the fitted curve at half-maximal effect. To be noted: BG1Luc4E2 cells, ERE-luciferase agonist, 22 h; activation: at 70.3 µM (top of the series).
Test [7] is described as follows: qHTS assay to identify small molecule antagonists of the estrogen receptor alpha (ER-alpha) signaling pathway using the BG1 cell line (AID 743080; calls by dose curve;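 also: BG1 cells stimulated with 17beta-estradiol alongside compound; nearly all actives have a fitted effect of over 25% in size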; also: potency is read from the fitted curve at half-maximal effect). The gist of the method:
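BG1-Luc-4E2 cells (endogenous full-length ER-alpha, 4xERE luciferase) hormone-starved 5 days in charcoal-stripped FBS, plated 4,000/well for 24 h, then compound plus 17beta-estradiol for 21.5 h at 37 C; ONE-Glo luminescence read.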

Test [8] can be described thus: qHTS assay to identify small molecule antagonists of the estrogen receptor alpha (ER-alpha) signaling pathway using the BG1 cell line - cell viability counter screen (AID 743081).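 Also: compound given together with 17beta-estradiol as the ER stimulus; nearly all actives have a fitted effect of over 45% in size.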 Also: potency is read from the fitted curve at half-maximal effect.
A short description of test [9]: qHTS assay to identify small molecule antagonists of the thyroid receptor (TR) signaling pathway (AID 743065). Also: potency is read from the fitted curve at half-maximal effect; nearly all actives have a fitted effect of over 55% in size. The gist of the method: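 Antagonism measured as loss of luciferase signal in GH3 cells stably carrying a TRE-luciferase reporter, co-treated with compound and T3 (1 nM final) for 23.5 h at 37 C. Viability was read in the same well by CellTiter-Fluor.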
Test [10] addresses Aromatase (Homo sapiens) (UniProt P11511). The experiment in a line: qHTS assay to identify aromatase inhibitors (AID 743083). Also: nearly all actives have a fitted effect of over 55% in size. Also: potency is read from the fitted curve at half-maximal effect.

Potency data for 19 molecules are collected here from PubChem BioAssay (Tox21).

Inconclusive results are not listed. Activity calls are given as the source filed them. Unless noted, calls follow the shape of the dose curve; as a rule, active = well fitted curve in the direction sought with a large enough effect in the repeat runs; inconclusive = weak or mixed curves; inactive = no such curve, though single readings can be large; an effect the other way counts as inactive or inconclusive.

Chain of Aromatase (Homo sapiens) (P11511 whole entry, looked up): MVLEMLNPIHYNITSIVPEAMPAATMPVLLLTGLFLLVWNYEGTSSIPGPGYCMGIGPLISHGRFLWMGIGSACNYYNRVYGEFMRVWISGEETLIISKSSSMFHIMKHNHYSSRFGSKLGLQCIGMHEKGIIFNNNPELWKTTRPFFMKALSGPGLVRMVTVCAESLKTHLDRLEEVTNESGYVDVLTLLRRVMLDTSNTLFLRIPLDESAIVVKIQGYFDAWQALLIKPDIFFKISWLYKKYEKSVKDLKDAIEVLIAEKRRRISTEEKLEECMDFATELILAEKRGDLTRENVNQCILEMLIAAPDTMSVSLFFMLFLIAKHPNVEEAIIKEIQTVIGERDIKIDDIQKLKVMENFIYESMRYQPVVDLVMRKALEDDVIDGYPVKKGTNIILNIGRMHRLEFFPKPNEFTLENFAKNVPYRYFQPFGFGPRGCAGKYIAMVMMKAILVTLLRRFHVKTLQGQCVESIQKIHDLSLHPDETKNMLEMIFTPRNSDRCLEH

As for `CC(C(=O)O)c1ccc(C2CCCCC2)c2ccccc12` (stereo not given), the Potency entry in test [1], in test [2], in test [3], in test [4], in test [5] and in test [6] was “inactive” in each case. Further, the Potency entry in test [7] and in test [8] was “inactive” each time.
Turning to `CCCCCCCCCCCCCC[n+]1ccc(C)cc1`, the Potency was 7.5 µM (active) in [1], 4.73 µM (active) in test [9] and 8.41 µM (active) in test [10]. Besides, the Potency result in test [5] was “inactive”.
Turning to `COc1ccc(/C=C/C(=O)OCCC(C)C)cc1`, the Potency entry in test [1], in test [2], in [3], in test [4], in test [5] and in test [8] was “inactive” each time. Also, the Potency result in [10] is “inactive”.
For `COC(=O)[C@H]1[C@H]2C[C@@H]3c4[nH]c5cc(OC)ccc5c4CCN3C[C@H]2C[C@@H](OC(=O)/C=C/c2cc(OC)c(OC)c(OC)c2)[C@@H]1OC`, the Potency result in [1], in test [2], in test [3], in test [4], in [5] and in test [6] was “inactive” in each case. Further, the Potency entry in test [7], in test [8] and in test [10] was “inactive” in each case.
Turning to `CC(=O)N(CC(C)C(=O)O)c1c(I)cc(I)c(N)c1I` (stereo not given), the Potency result in test [1], in [2], in test [3], in [4], in [5] and in [6] was “inactive” in each case. The Potency result in [7], in test [8] and in [10] was “inactive” in each case.
For `CC(=O)O[C@H]1CC[C@@]2(C)C(=CC[C@@H]3[C@@H]2CC[C@]2(C)C(c4cccnc4)=CC[C@@H]32)C1`, the Potency in test [1] was 29.8 µM (active); in test [5], 13.4 µM [activator] (active); in [6], 29.8 µM (active). For the same molecule, the Potency entry in test [2], in test [3], in [4], in [7], in test [8] and in test [10] was “inactive” each time.
For the molecule `CCCCC/C=C\CCC(=O)N[C@H]1[C@H](Oc2c3cc4cc2Oc2ccc(cc2Cl)[C@@H](O[C@@H]2O[C@H](CO)[C@@H](O)[C@H](O)[C@H]2NC(C)=O)[C@@H]2NC(=O)[C@H](NC(=O)[C@@H]4NC(=O)[C@H]4NC(=O)[C@@H](Cc5ccc(c(Cl)c5)O3)NC(=O)[C@H](N)c3ccc(O)c(c3)Oc3cc(O)cc4c3)c3ccc(O)c(c3)-c3c(O[C@H]4O[C@H](CO)[C@@H](O)[C@H](O)[C@@H]4O)cc(O)cc3[C@@H](C(=O)O)NC2=O)O[C@H](CO)[C@@H](O)[C@@H]1O`, the Potency result in test [1], in test [2], in test [3], in test [4], in [5] and in test [6] was “inactive” throughout. Further, the Potency result in test [7] and in [10] was “inactive” throughout.
In the case of `COc1ccc(C[C@@H](C)NC[C@H](O)c2ccc(O)c(NC=O)c2)cc1`, the Potency entry in [1], in test [2], in test [3], in [5], in [6] and in test [7] was “inactive” each time. In addition, in test [8], the Potency result is “inactive”.
For the molecule `CC1(C)N=C(N)N=C(N)N1c1ccc(Cl)cc1`, the Potency result in test [1], in test [2], in test [3], in [5], in test [7] and in test [8] was “inactive” throughout. Further, the Potency entry in test [10] is “inactive”. Also, the Potency in [4] was 12 µM (active).
For `COc1cc(NCCCC(C)N)c2ncccc2c1` (stereo not given), the figures for the Potency in [1] and in test [8] were 15 µM (active) and 18.8 µM (active), respectively. The Potency entry in test [2], in [3], in test [4] and in [5] was “inactive” each time.
On to `O=C(NNCS(=O)(=O)O)c1ccncc1`, for which the Potency entry in test [1], in [2], in test [3], in [4], in test [5] and in [6] was “inactive” throughout. Also, the Potency entry in [7], in test [8] and in test [10] was “inactive” throughout.
On to `CCC(=O)OCC(=O)[C@@]1(OC(=O)CC)[C@@H](C)C[C@H]2[C@@H]3CCC4=CC(=O)C=C[C@]4(C)[C@@]3(Cl)[C@@H](O)C[C@@]21C`, for which the Potency entry in [1], in test [2], in test [3], in test [4], in test [6] and in test [8] was “inactive” in each case. The Potency in test [10] is 2.66 µM (active).
`CC[C@]1(O)CC2CN(CCc3c([nH]c4ccccc34)[C@@](C(=O)OC)(c3cc4c(cc3OC)N(C)[C@H]3[C@@](O)(C(N)=O)[C@H](O)[C@]5(CC)C=CCN6CC[C@]43[C@@H]65)C2)C1` (stereo not given in full): the Potency in test [1] was 0.335 µM (active); in test [9], 0.168 µM (active); in [7], 0.15 µM (active). Further, the Potency result in [6] and in test [10] was “inactive” in each case.
In the case of `N[C@@H](C(=O)N[C@@H]1C(=O)N2C(C(=O)O)=C(Cl)CC[C@H]12)c1ccccc1`, the Potency entry in test [1], in [2], in [3], in test [4], in test [5] and in test [6] was “inactive” throughout. For the same molecule, in test [10], the Potency entry is “inactive”.
For the molecule `CN1[C@@H]2CCC[C@H]1CC(NC(=O)c1nn(C)c3ccccc13)C2` (stereo not given in full), the Potency entry in test [1], in test [2], in test [3], in [4], in test [5] and in test [6] was “inactive” throughout. For the same molecule, the Potency result in test [7], in test [8] and in [10] was “inactive” in each case.
Consider `CC(=O)O[C@H]1C(=O)[C@@]2(C)[C@H]([C@H](OC(=O)c3ccccc3)[C@]3(O)C[C@H](OC(=O)[C@H](O)[C@@H](NC(=O)c4ccccc4)c4ccccc4)C(C)=C1C3(C)C)[C@]1(OC(C)=O)CO[C@@H]1C[C@@H]2O`, for which the Potency in [1] was 0.266 µM (active). In addition, the Potency result in test [2], in [3], in test [4], in test [5] and in test [10] was “inactive” each time.
With `C=CC1=C(C)C2=CC3=NC(=C(CC(=O)[O-])C4=NC(=C(C)C4=C([O-])[O-])C=c4[n-]c(c(C)c4CC)=CC1=N2)C(CCC(=O)[O-])C3C.[Cu+2].[Na+].[Na+].[Na+]` (stereo not given), the Potency is 26.6 µM (active) in test [1] and 29.8 µM (active) in test [8]. The Potency entry in [2], in test [3], in test [4], in test [5], in [6] and in test [10] was “inactive” each time.
For the molecule `CC(C)[C@@H](C)/C=C/[C@@H](C)[C@H]1CC[C@H]2/C(=C/C=C3\C[C@@H](O)CC[C@@H]3C)CCC[C@]12C`, the Potency result in test [1], in test [2], in test [3], in test [4], in [5] and in test [6] was “inactive” each time. The Potency entry in [7], in test [8] and in [10] was “inactive” each time.
For the molecule `O=C(Nc1ccc(Br)cc1)c1cc(Br)c(Br)s1`, the Potency in test [1] is 18.8 µM (active); in test [9] it was 13.3 µM (active). The Potency entry in [5], in test [8] and in test [10] was “inactive” in each case.
